According to ChEMBL document CHEMBL1961873, “Compounds: GSK PKIS; Assays: Nanosyn kinase panel” (2012):

Tests used:
[1] = test system: Epidermal growth factor receptor (Homo sapiens), P00533 [T790M]; settings: at 1 µM
[2] = test system: Epidermal growth factor receptor (Homo sapiens), P00533 [L858R,T790M]; settings: at 0.1 µM
[3] = test system: Epidermal growth factor receptor (Homo sapiens), P00533 [L858R,T790M]; settings: at 1 µM
[4] = molecular target: Ephrin type-A receptor 2 (Homo sapiens) (UniProt P29317); settings: at 0.1 µM
[5] = molecular target: Ephrin type-A receptor 2 (Homo sapiens) (UniProt P29317); settings: at 1 µM
[6] = molecular target: T1, Ephrin type-A receptor 3 (Homo sapiens) (UniProt P29320); settings: at 0.1 µM
T1 sequence (whole entry): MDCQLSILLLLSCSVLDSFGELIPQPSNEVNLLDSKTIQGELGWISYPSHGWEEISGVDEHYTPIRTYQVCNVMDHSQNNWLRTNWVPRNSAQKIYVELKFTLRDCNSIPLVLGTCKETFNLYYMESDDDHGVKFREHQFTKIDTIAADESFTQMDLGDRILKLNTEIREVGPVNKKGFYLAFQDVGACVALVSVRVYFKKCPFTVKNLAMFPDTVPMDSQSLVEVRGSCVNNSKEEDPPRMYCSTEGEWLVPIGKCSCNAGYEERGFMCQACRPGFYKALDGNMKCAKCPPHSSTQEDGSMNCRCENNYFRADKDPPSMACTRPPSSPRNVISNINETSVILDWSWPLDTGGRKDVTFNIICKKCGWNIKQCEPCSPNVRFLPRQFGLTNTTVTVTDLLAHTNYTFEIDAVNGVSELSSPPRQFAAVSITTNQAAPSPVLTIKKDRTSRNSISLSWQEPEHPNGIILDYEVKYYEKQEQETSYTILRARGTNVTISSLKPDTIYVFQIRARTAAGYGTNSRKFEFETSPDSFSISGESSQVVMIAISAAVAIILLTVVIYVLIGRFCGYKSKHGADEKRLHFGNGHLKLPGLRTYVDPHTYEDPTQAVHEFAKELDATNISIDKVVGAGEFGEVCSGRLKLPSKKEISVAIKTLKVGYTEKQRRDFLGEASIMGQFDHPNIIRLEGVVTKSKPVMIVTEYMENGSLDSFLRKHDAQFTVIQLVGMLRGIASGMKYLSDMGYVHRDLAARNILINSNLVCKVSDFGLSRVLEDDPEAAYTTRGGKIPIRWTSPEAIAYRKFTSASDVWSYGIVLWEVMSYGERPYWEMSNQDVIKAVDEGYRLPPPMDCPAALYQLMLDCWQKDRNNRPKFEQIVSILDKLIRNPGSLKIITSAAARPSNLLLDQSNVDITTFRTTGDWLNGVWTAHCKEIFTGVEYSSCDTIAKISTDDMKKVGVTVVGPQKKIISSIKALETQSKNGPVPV

[7] = molecular target: T1, Ephrin type-A receptor 3 (Homo sapiens); settings: at 1 µM
[8] = molecular target: Ephrin type-A receptor 4 (Homo sapiens) (UniProt P54764); settings: at 0.1 µM
[9] = molecular target: Ephrin type-A receptor 4 (Homo sapiens) (UniProt P54764); settings: at 1 µM
[10] = molecular target: T2, Ephrin type-B receptor 2 (Homo sapiens) (UniProt P29323); settings: at 0.1 µM
T2 sequence (whole entry): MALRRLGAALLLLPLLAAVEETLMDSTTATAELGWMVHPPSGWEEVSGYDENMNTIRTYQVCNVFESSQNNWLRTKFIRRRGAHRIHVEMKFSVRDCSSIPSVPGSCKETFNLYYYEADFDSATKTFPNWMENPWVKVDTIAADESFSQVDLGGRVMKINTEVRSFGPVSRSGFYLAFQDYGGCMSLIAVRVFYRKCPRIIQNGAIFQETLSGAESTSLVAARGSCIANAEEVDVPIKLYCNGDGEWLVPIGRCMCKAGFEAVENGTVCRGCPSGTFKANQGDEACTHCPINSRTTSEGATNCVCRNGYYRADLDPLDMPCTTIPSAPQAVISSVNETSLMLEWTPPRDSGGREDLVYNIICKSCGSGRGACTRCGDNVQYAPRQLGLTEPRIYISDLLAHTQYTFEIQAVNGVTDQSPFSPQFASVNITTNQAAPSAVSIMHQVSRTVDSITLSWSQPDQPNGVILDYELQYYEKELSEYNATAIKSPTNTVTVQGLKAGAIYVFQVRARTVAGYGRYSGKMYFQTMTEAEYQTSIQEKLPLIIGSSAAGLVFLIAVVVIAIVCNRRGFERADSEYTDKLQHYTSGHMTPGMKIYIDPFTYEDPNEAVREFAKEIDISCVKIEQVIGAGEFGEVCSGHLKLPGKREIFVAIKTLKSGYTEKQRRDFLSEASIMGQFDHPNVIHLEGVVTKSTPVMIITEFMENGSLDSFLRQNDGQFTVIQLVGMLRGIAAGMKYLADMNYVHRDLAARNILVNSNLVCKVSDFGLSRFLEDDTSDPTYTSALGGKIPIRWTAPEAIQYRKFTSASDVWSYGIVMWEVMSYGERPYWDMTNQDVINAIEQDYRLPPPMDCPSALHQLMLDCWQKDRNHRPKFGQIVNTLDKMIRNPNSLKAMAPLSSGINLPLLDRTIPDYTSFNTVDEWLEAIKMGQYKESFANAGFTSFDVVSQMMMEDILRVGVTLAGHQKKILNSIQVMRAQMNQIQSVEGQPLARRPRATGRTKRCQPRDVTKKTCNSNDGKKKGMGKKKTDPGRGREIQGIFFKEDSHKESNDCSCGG

[11] = molecular target: T2, Ephrin type-B receptor 2 (Homo sapiens); settings: at 1 µM
[12] = molecular target: T3, Ephrin type-B receptor 3 (Homo sapiens) (UniProt P54753); settings: at 0.1 µM
T3 sequence (whole entry): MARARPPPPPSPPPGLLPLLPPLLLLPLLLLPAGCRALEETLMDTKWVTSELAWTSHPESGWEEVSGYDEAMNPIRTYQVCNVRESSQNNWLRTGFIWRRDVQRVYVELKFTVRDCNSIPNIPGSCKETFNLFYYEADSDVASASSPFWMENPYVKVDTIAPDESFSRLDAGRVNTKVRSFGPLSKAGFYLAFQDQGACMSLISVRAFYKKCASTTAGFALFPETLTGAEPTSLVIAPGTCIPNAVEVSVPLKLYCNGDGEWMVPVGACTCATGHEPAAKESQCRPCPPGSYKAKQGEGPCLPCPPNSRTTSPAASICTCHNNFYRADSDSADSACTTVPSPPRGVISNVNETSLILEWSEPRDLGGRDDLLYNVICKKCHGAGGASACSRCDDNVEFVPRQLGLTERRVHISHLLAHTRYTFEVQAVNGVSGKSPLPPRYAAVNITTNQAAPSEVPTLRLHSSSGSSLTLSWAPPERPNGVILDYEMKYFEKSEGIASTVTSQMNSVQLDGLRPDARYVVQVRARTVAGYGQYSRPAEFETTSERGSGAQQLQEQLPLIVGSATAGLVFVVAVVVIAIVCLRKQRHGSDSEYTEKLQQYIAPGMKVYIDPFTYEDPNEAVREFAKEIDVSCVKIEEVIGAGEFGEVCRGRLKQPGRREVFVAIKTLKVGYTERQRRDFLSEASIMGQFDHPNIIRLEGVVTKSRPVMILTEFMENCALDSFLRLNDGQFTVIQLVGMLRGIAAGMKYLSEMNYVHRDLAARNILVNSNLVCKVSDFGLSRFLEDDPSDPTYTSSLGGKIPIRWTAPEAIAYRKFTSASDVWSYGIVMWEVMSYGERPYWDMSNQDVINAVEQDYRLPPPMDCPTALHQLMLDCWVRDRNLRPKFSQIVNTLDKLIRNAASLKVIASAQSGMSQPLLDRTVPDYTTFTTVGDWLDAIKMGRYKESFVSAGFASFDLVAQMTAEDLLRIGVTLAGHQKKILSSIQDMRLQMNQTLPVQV

[13] = molecular target: T3, Ephrin type-B receptor 3 (Homo sapiens); settings: at 1 µM
[14] = molecular target: T4, Ephrin type-B receptor 4 (Homo sapiens) (UniProt P54760); settings: at 0.1 µM
T4 sequence (whole entry): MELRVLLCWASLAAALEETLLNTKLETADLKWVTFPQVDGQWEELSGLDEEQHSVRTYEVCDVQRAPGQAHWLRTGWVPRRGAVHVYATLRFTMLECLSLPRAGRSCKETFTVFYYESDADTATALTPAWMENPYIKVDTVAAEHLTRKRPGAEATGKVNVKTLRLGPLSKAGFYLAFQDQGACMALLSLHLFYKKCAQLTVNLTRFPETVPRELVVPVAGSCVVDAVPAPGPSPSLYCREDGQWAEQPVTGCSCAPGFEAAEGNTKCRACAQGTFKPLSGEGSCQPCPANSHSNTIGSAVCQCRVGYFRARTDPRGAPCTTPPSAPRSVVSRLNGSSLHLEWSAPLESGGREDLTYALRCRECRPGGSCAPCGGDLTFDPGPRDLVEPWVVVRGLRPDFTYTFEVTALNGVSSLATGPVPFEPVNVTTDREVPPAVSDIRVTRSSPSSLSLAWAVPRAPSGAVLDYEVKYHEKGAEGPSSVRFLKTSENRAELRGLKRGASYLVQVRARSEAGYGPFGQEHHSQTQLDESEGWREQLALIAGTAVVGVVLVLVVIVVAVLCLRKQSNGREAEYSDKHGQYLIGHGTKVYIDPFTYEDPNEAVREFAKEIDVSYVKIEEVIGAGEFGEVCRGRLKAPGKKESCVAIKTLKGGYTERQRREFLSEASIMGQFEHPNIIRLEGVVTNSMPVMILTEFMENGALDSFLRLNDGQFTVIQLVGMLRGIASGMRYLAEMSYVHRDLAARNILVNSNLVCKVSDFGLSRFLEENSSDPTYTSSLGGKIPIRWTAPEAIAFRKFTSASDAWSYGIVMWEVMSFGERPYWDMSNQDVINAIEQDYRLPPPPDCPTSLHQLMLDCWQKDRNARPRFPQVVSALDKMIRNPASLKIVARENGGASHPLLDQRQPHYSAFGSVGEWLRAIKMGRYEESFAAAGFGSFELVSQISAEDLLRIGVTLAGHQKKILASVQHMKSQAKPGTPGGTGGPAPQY

[15] = molecular target: T4, Ephrin type-B receptor 4 (Homo sapiens); settings: at 1 µM
[16] = molecular target: Receptor tyrosine-protein kinase erbB-2 (Homo sapiens) (UniProt P04626); settings: at 0.1 µM
[17] = molecular target: Receptor tyrosine-protein kinase erbB-2 (Homo sapiens) (UniProt P04626); settings: at 1 µM
[18] = molecular target: Receptor tyrosine-protein kinase erbB-4 (Homo sapiens) (UniProt Q15303); settings: at 0.1 µM
[19] = molecular target: Receptor tyrosine-protein kinase erbB-4 (Homo sapiens) (UniProt Q15303); settings: at 1 µM
[20] = molecular target: Tyrosine-protein kinase Fer (Homo sapiens) (UniProt P16591); settings: at 0.1 µM;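 further: reported figures are averaged percent inhibition of FER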

Ephrin type-A receptor 2 (Homo sapiens), sequence (P29317 whole entry): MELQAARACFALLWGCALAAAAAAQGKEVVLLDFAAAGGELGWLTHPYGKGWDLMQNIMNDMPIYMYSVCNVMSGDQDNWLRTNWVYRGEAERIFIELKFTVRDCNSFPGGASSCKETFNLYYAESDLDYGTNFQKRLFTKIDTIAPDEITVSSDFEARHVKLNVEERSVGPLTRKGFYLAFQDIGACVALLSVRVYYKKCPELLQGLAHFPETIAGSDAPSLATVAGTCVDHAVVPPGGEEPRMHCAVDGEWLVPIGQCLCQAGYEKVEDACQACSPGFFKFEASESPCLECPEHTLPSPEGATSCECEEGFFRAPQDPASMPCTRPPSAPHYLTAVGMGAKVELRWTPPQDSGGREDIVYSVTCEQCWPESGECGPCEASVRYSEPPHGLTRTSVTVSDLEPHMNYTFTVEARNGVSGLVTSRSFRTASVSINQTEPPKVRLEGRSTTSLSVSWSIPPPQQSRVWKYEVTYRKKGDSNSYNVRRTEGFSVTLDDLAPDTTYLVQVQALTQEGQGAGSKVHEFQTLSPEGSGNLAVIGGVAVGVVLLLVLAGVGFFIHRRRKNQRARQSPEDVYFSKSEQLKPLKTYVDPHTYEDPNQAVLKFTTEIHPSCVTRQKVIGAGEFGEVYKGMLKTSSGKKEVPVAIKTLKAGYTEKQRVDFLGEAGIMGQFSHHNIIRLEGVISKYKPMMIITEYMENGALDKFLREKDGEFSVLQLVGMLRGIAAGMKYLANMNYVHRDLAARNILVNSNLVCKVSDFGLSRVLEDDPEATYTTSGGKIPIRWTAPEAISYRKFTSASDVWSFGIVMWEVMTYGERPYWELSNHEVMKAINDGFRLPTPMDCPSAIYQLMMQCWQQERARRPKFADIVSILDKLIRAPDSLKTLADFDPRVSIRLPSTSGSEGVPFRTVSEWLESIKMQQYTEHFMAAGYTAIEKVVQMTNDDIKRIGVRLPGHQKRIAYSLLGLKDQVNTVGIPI
Epidermal growth factor receptor (Homo sapiens), P00533 [T790M], sequence (P00533 whole entry T790M): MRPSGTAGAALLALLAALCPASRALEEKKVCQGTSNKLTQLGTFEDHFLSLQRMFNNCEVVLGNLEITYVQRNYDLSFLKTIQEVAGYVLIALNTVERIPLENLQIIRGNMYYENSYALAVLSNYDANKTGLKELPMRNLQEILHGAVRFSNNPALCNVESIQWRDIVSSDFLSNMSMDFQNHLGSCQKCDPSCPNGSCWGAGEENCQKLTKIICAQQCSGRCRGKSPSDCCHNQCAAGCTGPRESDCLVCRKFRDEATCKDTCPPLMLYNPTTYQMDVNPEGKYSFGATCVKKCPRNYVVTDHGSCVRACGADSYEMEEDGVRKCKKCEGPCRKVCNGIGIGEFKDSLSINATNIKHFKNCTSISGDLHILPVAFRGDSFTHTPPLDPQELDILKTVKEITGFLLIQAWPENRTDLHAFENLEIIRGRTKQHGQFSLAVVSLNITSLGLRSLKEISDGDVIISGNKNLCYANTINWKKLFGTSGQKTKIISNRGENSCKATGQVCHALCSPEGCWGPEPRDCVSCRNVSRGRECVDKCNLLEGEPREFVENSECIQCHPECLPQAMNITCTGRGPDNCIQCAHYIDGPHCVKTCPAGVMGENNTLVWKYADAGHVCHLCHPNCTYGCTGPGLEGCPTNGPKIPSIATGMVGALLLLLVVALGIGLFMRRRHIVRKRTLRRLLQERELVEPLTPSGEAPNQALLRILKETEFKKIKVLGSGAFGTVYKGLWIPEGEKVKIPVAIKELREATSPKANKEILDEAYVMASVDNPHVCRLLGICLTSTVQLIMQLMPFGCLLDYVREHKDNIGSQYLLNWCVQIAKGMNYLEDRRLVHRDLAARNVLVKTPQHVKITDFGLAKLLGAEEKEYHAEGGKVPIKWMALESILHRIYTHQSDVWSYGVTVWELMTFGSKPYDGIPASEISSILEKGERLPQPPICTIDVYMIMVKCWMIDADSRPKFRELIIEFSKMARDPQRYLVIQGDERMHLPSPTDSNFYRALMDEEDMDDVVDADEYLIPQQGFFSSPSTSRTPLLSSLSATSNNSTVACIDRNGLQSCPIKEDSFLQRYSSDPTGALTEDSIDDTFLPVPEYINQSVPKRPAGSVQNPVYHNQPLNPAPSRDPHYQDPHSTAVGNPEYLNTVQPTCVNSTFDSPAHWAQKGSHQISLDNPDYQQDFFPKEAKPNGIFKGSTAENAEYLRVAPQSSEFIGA
Ephrin type-A receptor 4 (Homo sapiens), sequence (P54764 whole entry): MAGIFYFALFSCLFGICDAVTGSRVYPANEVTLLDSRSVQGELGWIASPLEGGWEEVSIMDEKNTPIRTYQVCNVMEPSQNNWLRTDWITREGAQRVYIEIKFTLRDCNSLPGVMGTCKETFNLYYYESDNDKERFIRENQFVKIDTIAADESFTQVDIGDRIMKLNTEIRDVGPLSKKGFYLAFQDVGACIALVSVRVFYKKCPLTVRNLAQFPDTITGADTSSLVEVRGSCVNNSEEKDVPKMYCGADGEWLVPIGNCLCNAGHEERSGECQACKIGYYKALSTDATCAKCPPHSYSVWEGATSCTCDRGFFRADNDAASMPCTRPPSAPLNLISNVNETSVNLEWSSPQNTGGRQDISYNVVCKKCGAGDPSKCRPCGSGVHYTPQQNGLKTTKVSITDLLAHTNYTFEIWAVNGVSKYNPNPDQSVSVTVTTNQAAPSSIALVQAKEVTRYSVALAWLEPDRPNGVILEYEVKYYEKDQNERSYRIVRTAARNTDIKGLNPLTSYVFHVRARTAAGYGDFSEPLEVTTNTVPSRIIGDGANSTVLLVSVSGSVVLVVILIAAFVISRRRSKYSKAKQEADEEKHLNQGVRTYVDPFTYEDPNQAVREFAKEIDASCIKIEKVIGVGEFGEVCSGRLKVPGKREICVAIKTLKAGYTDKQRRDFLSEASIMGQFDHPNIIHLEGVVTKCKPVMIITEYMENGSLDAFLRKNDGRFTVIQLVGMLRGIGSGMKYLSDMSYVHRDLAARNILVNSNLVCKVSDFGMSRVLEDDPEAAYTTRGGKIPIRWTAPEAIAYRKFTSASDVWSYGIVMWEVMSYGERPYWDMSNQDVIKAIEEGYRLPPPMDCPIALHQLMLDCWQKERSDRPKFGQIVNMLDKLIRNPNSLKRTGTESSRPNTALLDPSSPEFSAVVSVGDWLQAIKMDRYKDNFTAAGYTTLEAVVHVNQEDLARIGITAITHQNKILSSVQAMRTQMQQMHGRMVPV
Epidermal growth factor receptor (Homo sapiens), P00533 [L858R,T790M], sequence (P00533 whole entry T790M/L858R, looked up): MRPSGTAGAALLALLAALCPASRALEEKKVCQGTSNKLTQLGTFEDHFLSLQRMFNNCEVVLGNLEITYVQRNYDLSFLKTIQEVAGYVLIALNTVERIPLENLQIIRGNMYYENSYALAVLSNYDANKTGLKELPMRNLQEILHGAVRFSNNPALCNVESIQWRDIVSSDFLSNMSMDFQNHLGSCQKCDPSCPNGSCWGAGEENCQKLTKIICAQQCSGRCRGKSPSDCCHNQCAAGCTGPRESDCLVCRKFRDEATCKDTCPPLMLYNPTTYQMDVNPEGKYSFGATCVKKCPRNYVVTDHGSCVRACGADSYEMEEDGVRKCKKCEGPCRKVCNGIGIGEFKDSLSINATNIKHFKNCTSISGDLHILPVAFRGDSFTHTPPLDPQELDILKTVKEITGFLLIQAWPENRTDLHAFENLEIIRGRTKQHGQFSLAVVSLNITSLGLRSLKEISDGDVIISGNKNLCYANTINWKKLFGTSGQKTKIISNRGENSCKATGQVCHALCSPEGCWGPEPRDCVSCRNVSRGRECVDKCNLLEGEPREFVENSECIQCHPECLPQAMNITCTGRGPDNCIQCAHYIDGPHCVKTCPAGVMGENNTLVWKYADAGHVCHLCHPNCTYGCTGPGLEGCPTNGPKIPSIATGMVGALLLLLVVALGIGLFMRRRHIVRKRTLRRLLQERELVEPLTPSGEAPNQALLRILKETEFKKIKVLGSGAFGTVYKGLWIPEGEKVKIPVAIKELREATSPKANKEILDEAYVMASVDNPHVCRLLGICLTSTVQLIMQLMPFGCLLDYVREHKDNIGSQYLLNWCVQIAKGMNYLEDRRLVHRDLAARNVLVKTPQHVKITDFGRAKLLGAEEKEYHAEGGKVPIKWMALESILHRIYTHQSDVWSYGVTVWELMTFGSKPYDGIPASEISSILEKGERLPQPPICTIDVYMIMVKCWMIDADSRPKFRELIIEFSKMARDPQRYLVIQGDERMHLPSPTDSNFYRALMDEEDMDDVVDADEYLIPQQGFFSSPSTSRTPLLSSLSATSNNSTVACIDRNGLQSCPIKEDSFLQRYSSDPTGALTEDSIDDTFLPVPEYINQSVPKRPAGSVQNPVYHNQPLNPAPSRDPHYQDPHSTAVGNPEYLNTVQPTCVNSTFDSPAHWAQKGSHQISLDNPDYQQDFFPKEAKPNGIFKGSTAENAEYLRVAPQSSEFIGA

Row | SMILES | inhibition [1] | inhibition [2] | inhibition [3] | inhibition [4] | inhibition [5] | inhibition [6] | inhibition [7] | inhibition [8] | inhibition [9] | inhibition [10] | inhibition [11] | inhibition [12] | inhibition [13] | inhibition [14] | inhibition [15] | inhibition [16] | inhibition [17] | inhibition [18] | inhibition [19] | inhibition [20]
1 | NS(=O)(=O)c1ccc(N/N=C2\C(=O)Nc3ccc(C(=O)NCCCn4ccnc4)cc32)cc1 | 5.05% | 1.54% | 4.72% | 0.32% | 2.41% | 1.95% | 4.65% | 9.78% | 18.2% | 5.33% | 13.3% | 5.75% | 4.37% | 1.61% | 5.27% | 4.39% | 5.69% | 8.45% | 14.6% | 
2 | Cc1ccc(C(=O)NC2CCC2)cc1-c1ccc(C(=O)NCC2CC2)cc1 | -0.05% | 0.49% | 1.53% | 0.5% | 0.07% | 2.96% | 4.24% | 4.02% | 0.68% | 6.98% | 2.05% | 3.94% | 1.11% | 1.02% | 3.17% | 3.5% | 8.52% | 16.7% | 17.7% | 4.2%
3 | Nc1nccc(-c2c(-c3ccc(F)cc3)ncn2C2CCC(O)CC2)n1 (centres undefined) | 0.86% | 1.94% | 15.4% | 0.36% | 2.11% | -4.93% | -1.48% | -4.75% | 14.5% | 7.37% | 35.9% | 1.08% | 32.1% | 2.5% | 14.7% | -3.17% | 4.64% | 6.79% | 45.9% | 5.39%
4 | Cc1ccc(NC(=O)c2ccoc2)cc1-c1ccc(C(=O)NCC2CC2)cc1 | 0.9% | 2.36% | 1.46% | 0.92% | -0.44% | 1.99% | 2.02% | 5.05% | 6.13% | 2.46% | 5.88% | 3.21% | 3.35% | 0.88% | 0.82% | 5.47% | 5.7% | 8.06% | 10.6% | 0.47%
5 | CN(C)c1ccc2c(c1)/C(=C/Nc1ccc(S(N)(=O)=O)cc1)C(=O)N2 | 0.66% | 0.14% | 6.28% | -2.54% | -2.52% | 2.63% | 3.13% | -0.17% | 1.13% | 3.5% | 5.77% | 4.11% | 1.83% | 2.11% | 3.08% | 0.32% | 3.44% | 4.88% | 7.65% | 2.36%
6 | C/C(Nc1ccc(S(N)(=O)=O)cc1)=C1/C(=O)Nc2ccccc21 | 0.03% | -0.46% | -1.66% | -4.14% | -3.36% | -8.6% | -1.74% | -4.44% | -2.02% | -3.98% | -0.51% | -3.87% | -3.57% | -2.17% | -2.22% | -3.56% | -3.5% | -5.37% | -8.14% | 0.46%
7 | O=C1Nc2ccc(I)cc2C1=Cc1cc(Br)c(O)c(Br)c1 | 1.77% | -1.49% | -1.12% | 1.35% | 1.12% | 1.79% | 4.64% | 7.31% | 9.77% | 5.47% | 6.84% | 0.93% | 5.23% | 5.1% | 4.33% | 3.38% | 2.46% | 5.63% | 10.5% | -1.96%
